Data published in PubChem BioAssay (NCI).
This is part of a sample that, as a whole, favours compounds with a hit. Of some 79,000 tested, about 15% had one in any assay. Unmarked numbers belong to inactive results. The source made the active and inactive calls. No stated cut-off is given here; in the data, active means growth inhibition above about 70%; inactive means the rest. Where a SMILES comes first, the peptide text is derived from it. [ ]: non-standard residue; d: D form. The star is where a group is joined. ξ: configuration not given here. ξPhe(4-NO2) = NC(Cc1ccc([N+](=O)[O-])cc1)C(=O)O; Boc = CC(C)(C)OC(=O)*; OBn = c1ccc(CO*)cc1

Columns and labels:
[1] = NCI Yeast Anticancer Drug Screen. Data for the rad50 strain (AID 155);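 further: 0% = growth of vehicle-only cultures of the same strain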; details: S. cerevisiae rad50 strain growth inhibition; at 50.0 µM; active compounds read high
Summary of the method: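 Readout: growth inhibition relative to vehicle-treated cultures. Compound exposure was carried out in a genetically defined yeast strain deficient in DNA damage repair.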

[2] = NCI Yeast Anticancer Drug Screen. Data for the mec2-1 strain (AID 157); details: S. cerevisiae mec2-1 strain, at 50.0 µM, active compounds read high
Summary of the method: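 Readout is yeast growth inhibition, normalised to vehicle-treated controls, in the mec2-1 strain exposed to compound.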

[3] = NCI Yeast Anticancer Drug Screen. Data for the sgs1 mgt1 strain (AID 161);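 further: 0% = growth of cultures given vehicle only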; details: S. cerevisiae sgs1 mgt1 strain, at 50.0 µM, active compounds read high
Summary of the method: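 Compounds are added to genetically altered yeast, and growth is compared with cultures given vehicle alone to give percent inhibition.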

[4] = NCI Yeast Anticancer Drug Screen. Data for the bub3 strain (AID 167); details: S. cerevisiae bub3 mutant strain, at 50.0 µM, active compounds read high
Summary of the method: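 Readout: yeast growth inhibition, expressed relative to vehicle-only wells. The test organism is a mutant strain from a panel with lesions in DNA repair or checkpoint genes.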

[5] = NCI Yeast Anticancer Drug Screen. Data for the mlh1 rad18 strain (AID 175); details: S. cerevisiae mlh1 rad18 strain growth inhibition; at 50.0 µM; active compounds read high
Summary of the method: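 Test agents were incubated with a yeast strain of defined genotype (DNA damage repair defect). Inhibition of growth was derived by comparison with vehicle-exposed cultures.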

[6] = NCI Yeast Anticancer Drug Screen. Data for the cln2 rad14 strain (AID 165);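 further: 0% = growth equal to vehicle treated cultures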; details: S. cerevisiae cln2 rad14 strain, at 50.0 µM, active compounds read high
Summary of the method: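 Relative to vehicle controls, growth inhibition of compound-treated cln2 rad14 yeast was recorded.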

SMILES | growth inhibition [1] | growth inhibition [2] | growth inhibition [3] | growth inhibition [4] | growth inhibition [5] | growth inhibition [6]
Cc1cc(-c2ccccc2)cc(C[n+]2ccccc2)[n+]1-c1ccccn1 | 12.8% | 6.2% | 9.2% | 2.2% | 18.9% | –
C=Cc1cccc([N+](=O)[O-])c1 | 15.8% | -0.15% | 6.6% | 19.6% | -3.7% | –
C=C=CON1CCCCC1 | -16% | 14.9% | -24.9% | -12.7% | -0.6% | –
CC(C)(C)OC(=O)NC(Cc1ccc([N+](=O)[O-])cc1)C(=O)NCC(=O)OCc1ccccc1 (stereo not given) (Boc-[ξPhe(4-NO2)]-Gly-OBn) | -17.4% | 8.45% | 7.05% | -5.5% | -9% | –
COc1ccc(Nc2cc(N)nc(N)n2)c(=S)[nH]1 | 0.05% | -2.85% | -5.15% | 3.05% | -0.95% | –
C=CCc1ccc(O)c(OC)c1 | 36% | -3.25% | -10.4% | 26.4% | 25% | –
CCOC(=O)C(OC(C)=O)(C(=O)OCC)C(O)c1cccnc1 (stereo not given) | 15.1% | -2.25% | 16.3% | 8% | -1.05% | –
CS(=O)(=O)Nc1nc2ccccc2c(=O)o1 | -50.8% | -21.9% | -15.3% | 3.75% | 4.85% | –
O=C(NNC(=O)c1ccccc1F)c1ccc2ccccc2c1 | -15.3% | -13.3% | -8.75% | -2.1% | -6.55% | –
O=C(c1no[n+]([O-])c1C(=O)c1csc2ccccc12)c1csc2ccccc12 | -9.7% | -2.2% | -31.9% | -10.3% | -0.25% | –
O=[N+]([O-])c1cccc(-c2oc(C=Nc3ccccc3)c([N+](=O)[O-])c2-c2cccc([N+](=O)[O-])c2)c1 | -5% | -0.8% | 9.45% | 17.6% | 19.6% | –
Cn1c(N)c(NC(=O)CC#N)c(=O)n(C)c1=O | 20.9% | 2.7% | 27.3% | -9.85% | 21.1% | –
O=C(O)CCC12CCC(=O)C=C1NC(=O)CC2 (stereo not given) | 1.55% | -4.4% | -7.2% | 0.15% | -1.25% | –
CN(C)CCCC1c2ccccc2Oc2ccc(C(F)(F)F)cc21 (stereo not given) | -9.45% | -28.4% | -11.9% | 41.9% | 31.2% | –
Nc1nnnn1CCc1ccccc1 | 7.75% | 6.3% | -4% | 4.4% | 9.75% | –
CCC(C(C)=O)C(C)C (stereo not given) | 5.2% | 6.55% | 8.6% | -2% | 13.3% | –
COC(=O)c1cc(C)c(C)c2c1NC(=O)CNC2=O | -4.1% | -4.2% | 3.95% | -3.7% | 7.95% | –
COc1cc(NS(=O)(=O)c2ccccc2)c2nc3ccc(Cl)cc3nc2c1 | 3.6% | -8.4% | -25.1% | -7.25% | 12.3% | –
NC(CSSCC(N)=NCC12CC3CC(CC(C3)C1)C2)=NCC12CC3CC(CC(C3)C1)C2 | 99.4% (active) | 99.5% (active) | 99.5% (active) | 98.8% (active) | 99.2% (active) | –
CS(=O)(=O)C(C#N)S(C)(=O)=O | -1.85% | -1.05% | -6.05% | 40.9% | -10.1% | –
O=C(Nc1cc(Cl)ccc1Cl)C(=O)C(c1cnc2ccccc2n1)[N+](=O)[O-] (stereo not given) | 12.7% | 6.3% | -23.8% | 34.1% | 13.3% | –
O=S(=O)(O)c1cc2cc(S(=O)(=O)O)c(O)cc2cc1O | -20.6% | -7.55% | -1.35% | -0.25% | -7.9% | –
CC(=O)NNc1ccc(C(=O)O)cc1 | 13.2% | 1% | 1.85% | -2.7% | -2.4% | –
Cc1[nH]c(=O)[nH]c(=O)c1NC=O | -3.6% | -28.3% | -8.85% | -11.8% | -27.1% | –

SMILES | growth inhibition [1] | growth inhibition [2] | growth inhibition [3] | growth inhibition [4] | growth inhibition [5] | growth inhibition [6]
CCCCN1C(=O)CC2[C@@H]3CCc4cc(OC)ccc4C3CC[C@]2(C)C1=O (stereo not given in full) | 9.05% | 11.6% | 16.1% | 13.8% | 14.4% | –
CCc1ccccc1OCC1CO1 (stereo not given) | 10.9% | 3.5% | 11.2% | -11.9% | 18.2% | –
N#Cc1ccc(OCCCCCOc2ccc([N+](=O)[O-])cc2)cc1 | 19.4% | 11.6% | 8.65% | 13.9% | 4.4% | –
O=C1CN(N2C(=O)CSC2C23CC4CC(CC(C4)C2)C3)C(=O)CN1c1ccccc1 (stereo not given) | 7.2% | 2.1% | 13% | -2.6% | 12.8% | –
CCOc1ccc(NS(=O)(=O)c2ccc(F)cc2)cc1 | -27.4% | -21.3% | -26.9% | -24.1% | 3.05% | –
CC(=O)NC(=O)CCc1ccccc1 | -12.2% | -12.7% | -20.3% | -8.15% | -6% | –
COc1ccccc1NC(=O)CC(=O)N/N=C/c1ccc(N(CCC#N)S(=O)(=O)c2ccccc2)cc1 | -48.4% | 0.8% | -20.6% | -15.8% | -14.5% | –
BrC1C2=C(c3ccccc31)C(Br)c1ccccc12 (stereo not given) | 14.9% | 4.05% | 15.3% | -12.3% | 1.7% | –
Cc1ccccc1NC(=S)NN | 22.2% | 14.7% | 14.1% | 11.9% | 12.3% | –
CC(=O)OC/C=C1/CC[C@H]2[C@@H]3CCC4=CC(=O)CC[C@]4(C)[C@H]3[C@@H](O)C[C@]12C | 26.4% | -4.25% | 8.65% | 13.4% | 26.9% | –
NC1=Nc2ccccc2Sc2nnc(-c3ccc(Cl)cc3)n21 | 1.75% | -3.25% | -11.8% | -15.2% | 4.6% | –
O=S1(=O)c2ccccc2N2CCCc3cc(Cl)cc1c32 | -49.9% | -23.1% | -41.7% | -8.9% | -4.15% | –
CCOc1nc(N)nc(C)c1N=Nc1ccccc1C | 18.8% | 18.1% | 5.7% | 12.2% | 15.7% | –
c1ccc2c(c1)NC(C1OC3CCCN3C1C1Nc3ccccc3S1)S2 (stereo not given) | -43.2% | -6% | -28.6% | -14.1% | -24.4% | –
CC(/C=N/N(C)C)=N\N(C)C | -3.75% | 5.3% | -5.65% | 32.2% | -21.4% | –
ClC1CC/C=C\CC/C=C/CCC1Cl (stereo not given) | 55.7% | 48.1% | 22.1% | 29.2% | 41.3% | –
CC1=C2N3C[C@@H](n4c(=O)n(C)c(=O)n43)C23CCC1n1c(=O)n(C)c(=O)n13 | -7.1% | -0.85% | – | -7.9% | -9.95% | 7%
CCCCC(=O)NC1=CC(=O)c2ccccc2C1=O | 41.2% | 30.4% | – | 56.1% | 45.8% | 29.6%
O=C(/C=C/c1ccccc1)c1cccc([N+](=O)[O-])c1 | 26% | 14.6% | – | 41.9% | 4.4% | 54.9%
CCOC(=O)c1cnc2c(ccc3ncccc32)c1Cl | -13.9% | -7.45% | – | 7% | 27.1% | 25.2%
Cc1cc2oc(=O)cc(C(=O)O)c2c(=O)o1 | -15.8% | -9.55% | – | -8.85% | -16.1% | -17.6%
CCCCCCCCCCCCCCCCCCN=C=O | -23.6% | -45.8% | – | -31.8% | -39% | -10.8%
O=C(O)CC1CC2CC(=O)C1C2 (stereo not given) | -28.1% | -30.7% | – | -23.6% | 12.2% | -1.2%
